From PubChem BioAssay (NCATS)
Results filed as inconclusive are left out. A call without a number means that no potency is given here. Where a structure was tested more than once in an assay, its records may differ in their call. Activity calls are given as the source filed them. Unless noted, calls follow the shape of the dose curve; as a rule, active = well fitted curve in the direction sought with a large enough effect in the repeat runs; inconclusive = weak or mixed curves; inactive = no such curve, though single readings can be large; an effect the other way counts as inactive or inconclusive.

Tests used:
[1] = Primary qHTS for small molecule stabilizers of the endoplasmic reticulum resident proteome: Secreted ER Calcium Modulated Protein (SERCaMP) assay (AID 1508630; active = well fitted curve in the direction sought with a large enough effect; an effect the other way counts as inactive or inconclusive)
How it was run: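 GLuc-SERCaMP-expressing SH-SY5Y cells, pretreated 16 h with compound, are challenged with thapsigargin to empty ER calcium stores; after 4 h, coelenterazine is added directly to the medium and luminescence is imaged.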

Papain (Carica papaya) = Papain (Carica papaya) (UniProt P00784); test: Primary qHTS assay for inhibitors of the protease papain (AID 1645873; active = well fitted curve in the direction sought with a large enough effect; an effect the other way counts as inactive or inconclusive;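 also: papain turnover of Z-FR-AMC read as the AMC fluorescence gain over 10 min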; also: potency is read from the fitted curve at half-maximal effect; as to activity change, negative = inhibition: series mostly up to about 50 µM)
Chain of Papain (Carica papaya) (P00784 whole entry, looked up): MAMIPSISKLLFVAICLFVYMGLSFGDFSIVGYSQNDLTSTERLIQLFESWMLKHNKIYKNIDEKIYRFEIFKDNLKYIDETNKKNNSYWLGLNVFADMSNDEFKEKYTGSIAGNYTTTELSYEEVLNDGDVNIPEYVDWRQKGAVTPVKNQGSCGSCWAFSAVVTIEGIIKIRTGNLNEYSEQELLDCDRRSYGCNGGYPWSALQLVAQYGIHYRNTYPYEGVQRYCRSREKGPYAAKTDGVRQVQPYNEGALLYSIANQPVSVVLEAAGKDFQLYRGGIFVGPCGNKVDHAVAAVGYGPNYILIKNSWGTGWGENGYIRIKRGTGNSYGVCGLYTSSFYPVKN

[2] = A High-Content qHTS Against Drug Library for the Identification of Small Molecules that Inhibit DYT1 Early Onset Primary Dystonia-Associated Cell Pathology (AID 1645839; calls by dose curve; also: series mostly up to about 46 µM)
How it was run: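 Readout: %pathology, the punctate EGFP-TorsinA distribution from imaging, as the primary channel and cell count as the toxicity counterscreen. HEK293 Flp-In cells expressing delE TorsinA were induced with tetracycline and treated with compound for 48 h.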

[3] = biological target: Cytochrome P450 2D6 (Homo sapiens) (UniProt P10635); test: Cytochrome P450 family 2 subfamily D member 6 (CYP2D6) small molecule antagonists: luciferase biochemical (cell-free) qHTS assay (AID 1645840); also: nearly all actives have a fitted effect of over 55% in size; also: potency is read from the fitted curve at half-maximal effect; as to activity change, negative = inhibition: series mostly up to about 57 µM
Chain of Cytochrome P450 2D6 (Homo sapiens) (P10635 whole entry, looked up): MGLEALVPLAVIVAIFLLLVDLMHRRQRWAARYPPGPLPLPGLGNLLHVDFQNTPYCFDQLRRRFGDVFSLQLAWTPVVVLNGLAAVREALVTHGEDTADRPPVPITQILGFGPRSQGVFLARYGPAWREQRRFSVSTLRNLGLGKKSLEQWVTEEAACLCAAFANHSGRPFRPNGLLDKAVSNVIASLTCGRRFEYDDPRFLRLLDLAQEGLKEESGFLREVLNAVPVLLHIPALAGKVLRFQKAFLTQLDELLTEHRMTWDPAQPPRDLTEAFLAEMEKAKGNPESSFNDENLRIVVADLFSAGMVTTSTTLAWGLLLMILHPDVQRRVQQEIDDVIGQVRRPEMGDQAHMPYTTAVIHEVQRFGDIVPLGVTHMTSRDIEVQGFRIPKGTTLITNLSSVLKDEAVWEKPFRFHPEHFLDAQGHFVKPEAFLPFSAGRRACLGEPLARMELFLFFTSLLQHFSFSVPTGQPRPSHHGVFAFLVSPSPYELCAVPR
How it was run: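 P450-Glo luminescent screen: recombinant CYP2D6 enzyme–proluciferin substrate mix preincubated with compound 10 min at room temperature, then NADPH regeneration added for 1 h at room temperature. Detection reagent added for 20 min; luciferin light read as relative luminescence units.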

[4] = biological target: Cytochrome P450 2C9 (Homo sapiens) (UniProt P11712); test: Cytochrome P450 family 2 subfamily C member 9 (CYP2C9) small molecule antagonists: luciferase biochemical (cell-free) qHTS assay (AID 1645842); also: nearly all actives have a fitted effect of over 55% in size; also: potency is read from the fitted curve at half-maximal effect; as to activity change, negative = inhibition: series mostly up to about 57 µM
Chain of Cytochrome P450 2C9 (Homo sapiens) (P11712 whole entry, looked up): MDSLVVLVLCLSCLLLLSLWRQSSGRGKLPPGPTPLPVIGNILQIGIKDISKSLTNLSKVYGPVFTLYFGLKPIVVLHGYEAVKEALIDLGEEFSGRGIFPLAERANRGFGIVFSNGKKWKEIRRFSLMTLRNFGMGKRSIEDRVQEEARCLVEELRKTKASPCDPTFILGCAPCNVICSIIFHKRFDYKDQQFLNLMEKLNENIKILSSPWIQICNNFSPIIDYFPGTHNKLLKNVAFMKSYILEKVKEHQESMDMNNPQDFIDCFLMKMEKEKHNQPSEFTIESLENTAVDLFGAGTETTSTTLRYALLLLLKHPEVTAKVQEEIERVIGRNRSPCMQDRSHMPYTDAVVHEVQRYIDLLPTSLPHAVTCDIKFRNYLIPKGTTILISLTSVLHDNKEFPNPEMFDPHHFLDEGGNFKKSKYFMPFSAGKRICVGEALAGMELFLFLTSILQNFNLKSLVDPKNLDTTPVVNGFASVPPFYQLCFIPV
How it was run: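 Luminescence, after 20 min with luciferin detection reagent, reflected CYP2C9 turnover during a 1 h NADPH-driven reaction at 37C. Enzyme-substrate mix contained 0.4% bovine serum albumin and was preincubated with compound 10 min at room temperature.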

[5] = biological target: Cytochrome P450 3A4 (Homo sapiens) (UniProt P08684); test: Cytochrome P450 family 3 subfamily A member 4 (CYP3A4) small molecule antagonists: luciferase qHTS assay (AID 1645841); also: nearly all actives have a fitted effect of over 45% in size
Chain of Cytochrome P450 3A4 (Homo sapiens) (P08684 whole entry, looked up): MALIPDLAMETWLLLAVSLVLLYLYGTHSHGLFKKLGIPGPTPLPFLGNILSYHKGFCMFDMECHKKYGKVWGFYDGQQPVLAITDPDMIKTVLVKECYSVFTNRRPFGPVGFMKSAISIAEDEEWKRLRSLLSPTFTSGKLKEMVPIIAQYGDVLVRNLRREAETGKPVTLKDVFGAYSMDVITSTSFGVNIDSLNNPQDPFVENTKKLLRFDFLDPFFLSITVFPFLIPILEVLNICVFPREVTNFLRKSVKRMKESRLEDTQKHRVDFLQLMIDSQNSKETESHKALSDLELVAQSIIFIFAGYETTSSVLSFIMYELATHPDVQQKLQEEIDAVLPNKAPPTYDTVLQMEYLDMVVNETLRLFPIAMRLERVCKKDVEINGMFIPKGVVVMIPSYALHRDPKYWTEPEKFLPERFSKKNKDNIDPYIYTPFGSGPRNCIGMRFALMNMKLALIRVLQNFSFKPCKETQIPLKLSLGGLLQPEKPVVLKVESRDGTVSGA
How it was run: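 P450-Glo CYP3A4 enzyme with proluciferin substrate was preincubated with DMSO-dissolved compounds for 10 min at room temperature. NADPH regeneration solution started a 1 h reaction. Detection reagent stopped it, and luminescence was read after 20 min.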

[6] = biological target: N-terminal Xaa-Pro-Lys N-methyltransferase 1 (Homo sapiens) (UniProt Q9BV86); test: Confirmatory qHTS for Inhibitors of N-terminal methyltransferase 1 (NTMT1): MTaseGlo Assay (AID 1645874; active = well fitted curve in the direction sought with a large enough effect; an effect the other way counts as inactive or inconclusive; also: potency is read from the fitted curve at half-maximal effect; nearly all actives have a fitted effect of over 65% in size); settings: NTMT1 enzyme, MTase-Glo SAH luminescence
Chain of N-terminal Xaa-Pro-Lys N-methyltransferase 1 (Homo sapiens) (Q9BV86 whole entry, looked up): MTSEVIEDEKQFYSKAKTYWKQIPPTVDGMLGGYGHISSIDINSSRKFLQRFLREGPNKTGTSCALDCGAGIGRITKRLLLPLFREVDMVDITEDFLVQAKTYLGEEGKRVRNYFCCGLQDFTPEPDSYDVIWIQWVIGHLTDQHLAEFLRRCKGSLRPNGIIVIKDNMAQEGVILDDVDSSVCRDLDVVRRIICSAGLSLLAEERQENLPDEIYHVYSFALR
How it was run: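 Compounds are incubated with 125 nM NTMT1 and 100 uM SAM for 15 min before the SPKRIA peptide (1 uM) starts a 30 min room-temperature methylation. SAH is measured by coupled luciferase luminescence and curves fitted to a Hill equation.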

CC(C)NC[C@H](O)c1ccc(O)c(O)c1
Potency [1]: inactive | Potency (Papain (Carica papaya)): 1.12 µM (active) and inactive

O=Cc1ccccc1C=O
Potency [2]: inactive | Potency [3]: inactive | Potency [4]: inactive

NC(=O)c1ncn([C@@H]2O[C@H](CO)[C@@H](O)[C@H]2O)c1N
Potency [2]: inactive | Potency [3]: inactive | Potency [4]: inactive

Cc1cc(N)c2ccccc2[n+]1CCCCCCCCCC[n+]1c(C)cc(N)c2ccccc21
Potency [1]: inactive | Potency [3]: 5.35 µM (active) | Potency [4]: inactive | Potency (Papain (Carica papaya)): 15.8 µM (active)

CCN(CC)C(C)CN1c2ccccc2Sc2ccccc21 (stereo unspecified)
Potency [1]: inactive | Potency [3]: 19.5 µM (active) | Potency [4]: inactive | Potency (Papain (Carica papaya)): inactive

N[C@@H](CSCCCO)C(=O)O
Potency [2]: inactive | Potency [3]: inactive | Potency [4]: inactive

CCC(=O)Nc1ccc(O)cc1
Potency [2]: inactive | Potency [3]: inactive | Potency [4]: inactive

CC(C)(C)c1onc(OCP(=O)(O)O)c1CC(N)C(=O)O (stereo unspecified)
Potency [1]: inactive | Potency (Papain (Carica papaya)): inactive

CCCCC/C(C=O)=C\c1ccccc1
Potency [2]: inactive | Potency [3]: inactive | Potency [4]: inactive

Nc1cc(=O)[nH]c(N)n1
Potency [1]: inactive | Potency [3]: inactive | Potency [4]: inactive | Potency (Papain (Carica papaya)): inactive

CCOc1ccc2ccccc2c1C(=O)N[C@@H]1C(=O)N2[C@@H]1SC(C)(C)[C@@H]2C(=O)O
Potency [2]: inactive | Potency [3]: inactive | Potency [4]: inactive

N[C@@H](CSSC[C@H](N)C(=O)O)C(=O)O
% pathology change, negative = correction [2]: 10.2% [at 0.369 µM] (inactive) | activity change, negative = inhibition [3]: -1.65% [at 0.91 µM] (inactive) | activity change, negative = inhibition [4]: 15.4% [at 0.91 µM] (inactive)

Cc1cc2c(cc1S(N)(=O)=O)S(=O)(=O)CCC2
Potency [2]: inactive | Potency [3]: inactive | outcome [5]: inactive | Potency [4]: inactive

CC/C=C(\C(=O)N[C@@H]1C(=O)N2C(C(=O)OCOC(=O)C(C)(C)C)=C(COC(N)=O)CS[C@H]12)c1csc(N)n1
Potency [2]: inactive | Potency [3]: inactive | Potency [4]: 15.5 µM (active)

CCCCOC(=O)c1ccc(O)cc1
Potency [2]: inactive

CC(C)(O)c1ccccc1CC[C@@H](SCC1(CC(=O)O)CC1)c1cccc(/C=C/c2ccc3ccc(Cl)cc3n2)c1
Potency [2]: inactive | Potency [3]: inactive | Potency [4]: inactive

CN(C)CCCN1c2ccccc2Sc2ccc(Cl)cc21
Potency [1]: inactive | Potency (Papain (Carica papaya)): inactive

COc1ccc2c(c1)C(=O)N(CCc1ccc(S(=O)(=O)NC(=O)NC3CCCCC3)cc1)C(=O)C2(C)C
Potency [1]: inactive | Potency [4]: 13.8 µM (active)

CC1(C)OC(=O)NC1=O
Potency [2]: inactive | Potency [3]: inactive | Potency [4]: inactive

CO/N=C(\C(=O)N[C@@H]1C(=O)N2C(C(=O)O)=C(CSc3nc(=O)c(O)nn3C)CS[C@H]12)c1csc(N)n1
Potency [2]: inactive

O=S(=O)(O)NC1CCCCC1
Potency [2]: inactive | Potency [3]: inactive | Potency [4]: inactive

CN(C)CCCO[C@@H]1[C@H]2OC(C)(C)O[C@H]2O[C@@H]1C(O)CO (stereo partly specified)
Potency [2]: inactive | Potency [3]: inactive | Potency [4]: inactive

CC1=C(CC(=O)O)c2cc(F)ccc2/C1=C\c1ccc(S(C)=O)cc1 (stereo unspecified)
Potency [1]: inactive | Potency [3]: inactive | Potency (Papain (Carica papaya)): inactive

COc1ccc2cc1Oc1cc3c(cc1OC)CC[N+](C)(C)[C@H]3Cc1ccc(cc1)Oc1c(OC)c(OC)cc3c1[C@@H](C2)[N+](C)(C)CC3
Potency [2]: inactive | Potency [3]: inactive | Potency [4]: inactive

[Cl][In]([Cl])[Cl]
Potency [2]: inactive | Potency [3]: inactive | outcome [5]: inactive | Potency [4]: inactive | Potency [6]: 4.91 µM (active)

N=c1c[n+](N2CCOCC2)[n-]o1
Potency [1]: inactive | Potency (Papain (Carica papaya)): inactive

CCCc1c(OCCCCc2nn[nH]n2)ccc(C(C)=O)c1O
Potency [1]: inactive | Potency [4]: 0.138 µM (active)

CNC(=O)Oc1ccc2c(c1)[C@]1(C)CCN(C)[C@@H]1N2C
Potency [1]: inactive | Potency [3]: 0.977 µM (active) | Potency [4]: inactive | Potency (Papain (Carica papaya)): inactive

CC(O)CN(CCN(CC(C)O)CC(C)O)CC(C)O (stereo unspecified)
Potency [2]: inactive | Potency [3]: inactive | Potency [4]: inactive

CC1=C(/C=C/C(C)=C/C=C/C(C)=C/C(=O)O)C(C)(C)CCC1
Potency [1]: inactive | Potency [3]: inactive | Potency (Papain (Carica papaya)): inactive

Oc1ccc(C(O)CNCCCCCCNCC(O)c2ccc(O)c(O)c2)cc1O (stereo unspecified)
Potency [2]: inactive | Potency [3]: inactive | Potency [4]: inactive

CC1(C)S[C@@H]2[C@H](NC(=O)Cc3ccccc3)C(=O)N2[C@H]1C(=O)O (tested in a mixture with another compound)
Potency [2]: inactive

C[C@H](NC(CCc1ccccc1)C(=O)O)C(=O)N1CCC[C@H]1C(=O)O (stereo partly specified)
Potency [1]: inactive | Potency [3]: inactive | Potency [4]: inactive | Potency (Papain (Carica papaya)): inactive

NC(N)=NCCC[C@H](N)C(=O)O
Potency [1]: inactive | activity change, negative = inhibition [3]: 2.59% [at 4.83 µM] (inactive) | activity change, negative = inhibition [4]: -6.78% [at 4.83 µM] (inactive) | Potency (Papain (Carica papaya)): inactive

O=C(O)COc1nn(Cc2ccccc2)c2ccccc12
Potency [2]: inactive | Potency [3]: inactive

OCCN1CCN(CCCN2c3ccccc3Sc3ccc(Cl)cc32)CC1
Potency [1]: inactive | Potency (Papain (Carica papaya)): inactive

COc1ccccc1O
Potency [2]: inactive | Potency [3]: inactive | Potency [4]: inactive
